# Test results published in the supplement of paper PMC8728848.
# The full list was thinned out, with the strongest signals kept by preference.
# B1: Galatrox (Botrops atrox), P0DM53 (protein)
# chain: NNCPQDWLPMNGLCYKIFDELKAWKDAEMFCRKYKPGCHLASIILYGESPEWAEGHSEVWLGLWDKKKDFSWEWTDR
# How the values were obtained:
# Test in all cases: glycan array binding signal (z-score within array); higher = stronger binding
# Conditions in all cases: glycan notation: IUPAC condensed, linker removed
# [1] = target: Fuc(a1-2)Gal(b1-3)GlcNAc(b1-3)[Fuc(a1-3)[Gal(b1-4)]GlcNAc(b1-6)]Gal(b1-4)Glc
# Method in brief: (§1)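 The binding signal is a Z-score computed within each array. Data were drawn from 3228 arrays in the Consortium for Functional Glycomics database, restricted to those with a known protein sequence. Scores were averaged over arrays of the same protein sequence at different concentrations or buffers, and over linkers, and negative values can be taken as non-binding.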
# [2] = target: Fuc(a1-2)Gal(b1-4)GlcNAc(b1-3)GalNAc
# Method in brief: as §1
# [3] = target: Fuc(a1-2)Gal(b1-4)[Fuc(a1-3)]GlcNAc
# Method in brief: as §1
# [4] = target: Fuc(a1-2)Gal(b1-4)[Fuc(a1-3)]GlcNAc(b1-2)Man(a1-3)[Fuc(a1-2)Gal(b1-4)[Fuc(a1-3)]GlcNAc(b1-2)Man(a1-6)]Man(b1-4)GlcNAc(b1-4)GlcNAc
# Method in brief: as §1
# [5] = target: Fuc(a1-2)[GalNAc(a1-3)]Gal
# Method in brief: as §1
# [6] = target: Gal(a1-3)Gal(b1-4)GlcNAc
# Method in brief: as §1
# [7] = target: Gal(a1-6)Glc
# Method in brief: as §1
# [8] = target: Gal(b1-3)Gal(b1-4)GlcNAc
# Method in brief: as §1
# [9] = target: Gal(b1-3)GlcNAc(b1-3)Gal(b1-4)Glc
# Method in brief: as §1
# [10] = target: Gal(b1-3)[Fuc(a1-4)]GlcNAc(b1-2)Man(a1-3)[Gal(b1-3)[Fuc(a1-4)]GlcNAc(b1-2)Man(a1-6)]Man(b1-4)GlcNAc(b1-4)[Fuc(a1-6)]GlcNAc
# Method in brief: as §1
# [11] = target: Gal(b1-3)[GlcNAc(b1-6)]GalNAc
# Method in brief: as §1
# [12] = target: Gal(b1-4)GlcNAc(a1-6)Gal(b1-4)GlcNAc
# Method in brief: as §1
# [13] = target: Gal(b1-4)GlcNAc(b1-2)Man(a1-3)[Gal(b1-4)GlcNAc(b1-2)Man(a1-6)]Man(b1-4)GlcNAc(b1-4)GlcNAc
# Method in brief: as §1
# [14] = target: Gal(b1-4)GlcNAc(b1-2)Man(a1-3)[Man(a1-6)]Man(b1-4)GlcNAc(b1-4)GlcNAc
# Method in brief: as §1
# [15] = target: Gal(b1-4)GlcNAc(b1-2)Man(a1-6)[Man(a1-3)]Man(b1-4)GlcNAc(b1-4)GlcNAc
# Method in brief: as §1
# [16] = target: Gal(b1-4)GlcNAc(b1-2)[Gal(b1-4)GlcNAc(b1-4)]Man(a1-3)[Gal(b1-4)GlcNAc(b1-2)Man(a1-6)]Man(b1-4)GlcNAc(b1-4)GlcNAc
# Method in brief: as §1
# [17] = target: Gal(b1-4)GlcNAc(b1-3)Gal(b1-4)GlcNAc
# Method in brief: as §1
# [18] = target: Gal(b1-4)GlcNAc(b1-3)Gal(b1-4)GlcNAc(b1-3)Gal(b1-4)GlcNAc
# Method in brief: as §1
# [19] = target: Gal(b1-4)GlcNAc(b1-3)Gal(b1-4)[Fuc(a1-3)]GlcNAc(b1-3)Gal(b1-4)[Fuc(a1-3)]GlcNAc
# Method in brief: as §1
# [20] = target: Gal(b1-4)GlcNAc(b1-3)[Gal(b1-4)GlcNAc(b1-6)]Gal(b1-4)GlcNAc
# Method in brief: as §1
# [21] = target: Gal(b1-4)GlcNAc(b1-6)GalNAc
# Method in brief: as §1
# [22] = target: Gal3S(b1-3)GlcNAc
# Method in brief: as §1
# [23] = target: Kdn(a2-6)Gal(b1-4)GlcNAc
# Method in brief: as §1
# [24] = target: Man(a1-2)Man(a1-3)[Man(a1-2)Man(a1-6)]Man
# Method in brief: as §1
# [25] = target: Man(a1-2)Man(a1-3)[Man(a1-2)Man(a1-6)]Man(a1-6)[Man(a1-2)Man(a1-2)Man(a1-3)]Man
# Method in brief: as §1
# [26] = target: Neu5Ac(a2-3)Gal(b1-3)GlcNAc6S
# Method in brief: as §1
# [27] = target: Neu5Ac(a2-3)Gal(b1-4)[Fuc(a1-3)]GlcNAc(b1-3)Gal(b1-4)GlcNAc
# Method in brief: as §1
# [28] = target: Neu5Ac(a2-3)Gal(b1-4)[Fuc(a1-3)]GlcNAc6S
# Method in brief: as §1
# [29] = target: Neu5Ac(a2-3)GalNAc
# Method in brief: as §1
# [30] = target: Neu5Gc(a2-3)Gal(b1-3)GlcNAc
# Method in brief: as §1
binder,measurement,setting,value
B1,glycan array binding signal (z-score),[1],-0.364
same,glycan array binding signal (z-score),[2],-0.36
same,glycan array binding signal (z-score),[3],-0.364
same,glycan array binding signal (z-score),[4],0.123
same,glycan array binding signal (z-score),[5],-0.357
same,glycan array binding signal (z-score),[6],-0.137
same,glycan array binding signal (z-score),[7],-0.37
same,glycan array binding signal (z-score),[8],3.61
same,glycan array binding signal (z-score),[9],0.413
same,glycan array binding signal (z-score),[10],-0.333
same,glycan array binding signal (z-score),[11],-0.192
same,glycan array binding signal (z-score),[12],3.28
same,glycan array binding signal (z-score),[13],1.27
same,glycan array binding signal (z-score),[14],0.001
same,glycan array binding signal (z-score),[15],1.15
same,glycan array binding signal (z-score),[16],3.31
same,glycan array binding signal (z-score),[17],3.16
same,glycan array binding signal (z-score),[18],3.28
same,glycan array binding signal (z-score),[19],3.31
same,glycan array binding signal (z-score),[20],4.18
same,glycan array binding signal (z-score),[21],2.44
same,glycan array binding signal (z-score),[22],-0.363
same,glycan array binding signal (z-score),[23],0.063
same,glycan array binding signal (z-score),[24],-0.378
same,glycan array binding signal (z-score),[25],-0.369
same,glycan array binding signal (z-score),[26],-0.36
same,glycan array binding signal (z-score),[27],2.3
same,glycan array binding signal (z-score),[28],-0.373
same,glycan array binding signal (z-score),[29],-0.364
same,glycan array binding signal (z-score),[30],-0.368
